PubChem BioAssay (NCI)
About 83,000 compounds went through this panel and 20% of them were active in at least one assay; those are over-represented in the sample as a whole.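 Cell lines were cultured in 96-well plates, exposed to a single compound concentration, and assessed for percent growth 48 hours later.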 Values without a mark were called inactive. Calls of active or inactive are those of the source. How the source made its calls: active means growth percent below 10; inactive means the rest.

What was measured:
Test in all cases: NCI-60 one-dose screen, 48 h (100 = growth as untreated, 0 = no growth, -100 = all killed)
Details in all cases: 10 µM unless noted
[1] = system: HCT-15 colon
[2] = system: HT29 colon
[3] = system: SNB-75 CNS
[4] = system: SNB-19 CNS
[5] = system: U251 CNS
[6] = system: PC-3 prostate
[7] = system: SK-MEL-5 melanoma
[8] = system: UACC-62 melanoma
[9] = system: LOX IMVI melanoma
[10] = system: SK-MEL-28 melanoma
[11] = system: SK-MEL-2 melanoma
[12] = system: EKVX NSCLC
[13] = system: SN12C renal
[14] = system: TK-10 renal
[15] = system: ACHN renal
[16] = system: CAKI-1 renal
[17] = system: A498 renal
[18] = system: MOLT-4 leukemia
[19] = system: CCRF-CEM leukemia

Structure (SMILES)	growth [1]	growth [2]	growth [3]	growth [4]	growth [5]	growth [6]	growth [7]	growth [8]	growth [9]	growth [10]	growth [11]	growth [12]	growth [13]	growth [14]	growth [15]	growth [16]	growth [17]	growth [18]	growth [19]
COc1cccc(N2CCN(c3cccc(C)n3)CC2)c1	105%	94.9%	133%	113%	97.7%	99.6%	92.4%	95.1%	103%	111%	94%	106%	105%	123%	108%	82.4%	93.9%	101%	
Nc1ccccc1C#Cc1ccccc1C#Cc1ccc(OCCCCCCOc2ccc(C#Cc3ccccc3C#Cc3ccccc3N)cc2)cc1	106%	108%	105%	112%	100%	97%	82.4%	96.6%	103%	109%	103%	89.3%	99.4%	141%	102%	91.6%	116%	103%	-59.7% (active)
CCCCCN(CCCCC)CCCNc1c2c(nc3ccc(Cl)cc13)CCCC2	32.5%	1.62% (active)	47.9%	60.8%	35%	41.7%	23.4%	51%	14%	71.2%	13.4%	50.7%	49.9%	31.5%	40.8%	26.6%	38.4%	27.8%	27%
CCN(Cc1cccc(S(=O)(=O)[O-])c1)c1ccc(C(=C2C=CC(=[N+](CC)Cc3cccc(S(=O)(=O)O)c3)C=C2)c2ccccc2S(=O)(=O)O)cc1	103%	103%	87.9%	106%	99.2%	93.7%	97.4%	101%	96%	109%	115%	94.1%	109%	93.1%	104%	96.7%	134%	96.5%	
Cc1ccc(/C=C(/C#N)n2nnc3ncccc32)cc1	2.19% (active)	6.53% (active)	-2.77% (active)	56.7%	40.4%	22.3%	12.5%	22.1%	4.54% (active)	28.3%	17.1%	24.8%	8.6% (active)		0.614% (active)		-7.36% (active)		
CCOc1cc(/C=C/C(=O)CC(=O)/C=C/c2ccc(OC(=O)CNCCN(CC)CC)c(OCC)c2)ccc1OC(=O)CNCCN(CC)CC	-59.1% (active)	-88% (active)	-15.1% (active)	11.4%	-60.1% (active)	-18.5% (active)	-90.1% (active)	-70.9% (active)	-82.3% (active)	-57.1% (active)	4.43% (active)	-38.1% (active)	-9.33% (active)	7.64% (active)	-88.4% (active)	-30.9% (active)	-26.8% (active)	-23.4% (active)	4.21% (active)
C(#Cc1ccccc1C#Cc1ccccn1)c1ccc(OCCCCCCOc2ccc(C#Cc3ccccc3C#Cc3ccccn3)cc2)cc1	41.2%	93%	92.6%	72.5%	50.3%	39.6%	20.6%	23.9%	14.7%	81.8%	64.2%	42.5%	67.8%	76.2%	44.2%	57.9%	57.5%	21.6%	
O=C(COc1cccc(/C=C2\Oc3ccc4ccccc4c3C2=O)c1)c1ccc([N+](=O)[O-])cc1	89.5%	96.5%	81.4%	100%	94.5%	75.6%	87.2%	81.1%	-30.3% (active)	124%	44.3%	85.4%	98.2%	99.9%	98.4%	69.3%	108%	32%	35.7%
